# Screen size: about 39,000 compounds; about 3,300 (8.5%) were called active. The sample holds actives, similar compounds and a random draw of the others, so the mix is not that of the screen.
# System: HepG2
# Test: cytotoxicity call (relative viability < 0.9)
# Conditions: 10 µM
row,SMILES,cytotoxicity call
1,C[C@@](Cc1ccc(O)c(O)c1)(NN)C(=O)O,active
2,CN(C)C(=O)C[C@@H]1CC[C@H]2[C@H](COc3ccc(NS(=O)(=O)c4cccc(F)c4)cc3C(=O)N2C)O1,inactive
3,C[C@@H]1CCCCO[C@@H](CN(C)Cc2ccc(C(F)(F)F)cc2)[C@@H](C)CN([C@@H](C)CO)C(=O)c2cc(NC(=O)Nc3ccc(C(F)(F)F)cc3)ccc2O1,inactive
4,C[C@H]1CCCCO[C@H](CN(C)Cc2ccc(C(F)(F)F)cc2)[C@@H](C)CN([C@@H](C)CO)C(=O)c2cc(NC(=O)Nc3ccc4c(c3)OCO4)ccc2O1,active
5,COC(=O)c1cc(=O)n2ccccc2c1C#N,inactive
6,COc1ccc(S(=O)(=O)Nc2ccc3c(c2)CC(=O)N([C@@H](C)CO)C[C@H](C)[C@H](CN(C)Cc2ccc(Cl)c(Cl)c2)O3)cc1,active
7,COc1ccc(NC(=O)Nc2ccc3c(c2)C(=O)N([C@H](C)CO)C[C@@H](C)[C@@H](CN(C)Cc2ccc(C(F)(F)F)cc2)O3)cc1,inactive
8,C[C@@H]1CN([C@@H](C)CO)C(=O)Cc2cc(NS(=O)(=O)c3ccccc3)ccc2O[C@H]1CN(C)S(=O)(=O)c1cn(C)cn1,inactive
9,C[C@H]1CCCCO[C@H](CN(C)Cc2ccc(C(F)(F)F)cc2)[C@@H](C)CN([C@@H](C)CO)C(=O)c2cc(NS(=O)(=O)c3ccccc3)ccc2O1,inactive
10,Nc1ccc(/C=C/C(=O)NCc2cc3cc(-c4ccc(C(=O)N5CCC(F)(F)CC5)cc4)cc(-c4ccc(F)cc4)c3o2)cn1,active
11,C[C@@H]1CN([C@H](C)CO)C(=O)c2cccc(NS(=O)(=O)c3cccs3)c2O[C@H]1CN(C)Cc1ccc(-c2ccccc2)cc1,inactive
12,C[C@@H]1CCCCO[C@H](CN(C)CC2CCCCC2)[C@H](C)CN([C@H](C)CO)C(=O)c2cc(NC(=O)Cc3ccccc3)ccc2O1,inactive
13,CC(C)NC(=O)Nc1ccc2c(c1)CC(=O)N([C@@H](C)CO)C[C@@H](C)[C@H](CN(C)Cc1ccc(-c3ccccc3)cc1)O2,inactive
14,C[C@@H]1CN([C@@H](C)CO)C(=O)c2cc(NC(=O)Cc3ccccc3)ccc2O[C@H]1CN(C)Cc1ccc(Oc2ccccc2)cc1,inactive
15,C[C@@H]1CN([C@@H](C)CO)C(=O)c2cc(NC(=O)Nc3ccc(C(F)(F)F)cc3)ccc2O[C@H]1CN(C)Cc1ccc(Oc2ccccc2)cc1,active
16,C[C@@H]1CN([C@H](C)CO)C(=O)c2cc(NC(=O)CCCN(C)C)ccc2O[C@@H]1CN(C)S(=O)(=O)c1cn(C)cn1,inactive
17,COc1ccc(S(=O)(=O)N(C)C[C@@H]2Oc3ccc(NC(=O)NC(C)C)cc3C(=O)N([C@H](C)CO)C[C@H]2C)cc1,inactive
18,CCN1CCN(C(=O)CN2C(=O)c3ccccc3S2(=O)=O)CC1,inactive
19,C[C@@H]1CN([C@H](C)CO)C(=O)c2cc(C#CC(C)(C)O)cnc2O[C@H]1CN(C)Cc1cccc(C(=O)O)c1,inactive
20,C[C@H]1CCCCO[C@@H](CN(C)Cc2ccccc2)[C@@H](C)CN([C@@H](C)CO)C(=O)c2cc(NS(=O)(=O)c3ccc(Cl)cc3)ccc2O1,active
21,C[C@H](CO)N1C[C@H](C)[C@H](CN(C)C(=O)c2ccncc2)Oc2cc(C#C[C@@H](C)O)ccc2S1(=O)=O,inactive
22,C[C@H]1CN([C@@H](C)CO)C(=O)c2cccc(NC(=O)C3CCOCC3)c2O[C@H]1CN(C)S(=O)(=O)c1ccccc1,inactive

row,SMILES,cytotoxicity call
1,C[C@@H](N)CCc1ccc(Br)cc1,inactive
2,C[C@H](CO)N1C[C@H](C)[C@H](CN(C)Cc2ccc(Oc3ccccc3)cc2)Oc2ccc(NC(=O)Nc3ccc4c(c3)OCO4)cc2CC1=O,active
3,C[C@H](CO)N1C[C@H](C)[C@@H](CN(C)Cc2ccc(Cl)c(Cl)c2)Oc2ccc(NC(=O)Nc3ccc4c(c3)OCO4)cc2CC1=O,inactive
4,C[C@H](CO)N1C[C@H](C)[C@H](CN(C)Cc2ccc(C(F)(F)F)cc2)OCCCC[C@H](C)Oc2ccc(NS(=O)(=O)c3ccccc3)cc2C1=O,active
5,O=C(Nc1cccc2cccnc12)[C@@H]1[C@H](c2cccc(Br)c2)CC(=O)N1C(=O)OCc1ccccc1,inactive
6,C[C@@H]1CN([C@H](C)CO)C(=O)Cc2cc(NS(=O)(=O)c3ccc(F)cc3)ccc2O[C@H]1CN(C)S(=O)(=O)c1ccccc1,inactive
7,C[C@@H]1CCCCO[C@H](CN(C)C(=O)Nc2cccc3ccccc23)[C@H](C)CN([C@H](C)CO)C(=O)c2cc(NS(=O)(=O)c3cn(C)cn3)ccc2O1,active
8,Nc1nc(=O)c2ncn(CCC(CO)CO)c2[nH]1,inactive
9,Cc1noc(C)c1S(=O)(=O)Nc1cccc2c1O[C@@H](CN(C)S(=O)(=O)c1cccs1)[C@@H](C)CN([C@@H](C)CO)C2=O,inactive
10,C[C@@H]1CN([C@@H](C)CO)C(=O)c2cccc(NS(=O)(=O)c3cccs3)c2O[C@H]1CN(C)Cc1ccc(Cl)c(Cl)c1,inactive
11,C[C@@H]1CN([C@@H](C)CO)S(=O)(=O)c2ccc(C#Cc3ccc(F)cc3)cc2O[C@@H]1CN(C)C(=O)CN(C)C,inactive
12,C[C@@H]1CN([C@H](C)CO)C(=O)c2cc(NC(=O)CCC(F)(F)F)ccc2O[C@@H](C)CCCCO[C@H]1CN(C)C(=O)Nc1ccc(C(F)(F)F)cc1,inactive
13,O=C(C[C@@H]1CC[C@@H]2[C@H](COC[C@H](O)CN2C(=O)c2ccncc2)O1)NC1CCC1,inactive
14,O=C(O)c1cn(-c2ccccc2)nn1,inactive
15,CNC[C@@H]1OCCCC[C@H](C)Oc2ccc(NS(=O)(=O)c3cn(C)cn3)cc2C(=O)N([C@@H](C)CO)C[C@@H]1C,inactive
16,COc1ccc(C(=O)Nc2ccc3c(c2)C(=O)N(C)[C@@H]2CC[C@H](CC(=O)NCC4CC4)O[C@@H]2CO3)cc1,active
17,COc1ccc(COC[C@]23N=C4SCc5ccccc5CN4[C@H](c4ccccc4O2)[C@H]3CO[Si](C)(C)C(C)(C)C)cc1,inactive
18,C[C@@H]1CC=CC[C@@H](c2cccc(Cl)c2)NC(=O)[C@H](Cc2ccccc2)N(C)C(=O)c2ccccc2O1,inactive
19,C=CCOC(=O)[C@H]1[C@@H]2C(=O)O[C@@H](c3ccccc3)[C@@H](c3ccccc3)N2[C@@H](c2ccc(OCCOC(=O)[C@@H]3C[C@@H]4C(=O)NCC(=O)N4[C@@H]3c3cccc(OCCO)c3)cc2)[C@]12C(=O)Nc1ccccc12,inactive
20,C[C@H]1CN([C@@H](C)CO)S(=O)(=O)c2ccc(-c3ccncc3)cc2O[C@@H]1CN(C)S(=O)(=O)c1ccccc1F,inactive
21,C[C@@H]1CN([C@H](C)CO)C(=O)c2cc(NC(=O)Cc3ccccc3)ccc2O[C@@H](C)CCCCO[C@@H]1CN(C)C(=O)NC1CCCCC1,inactive
22,C[C@@H]1CN([C@@H](C)CO)C(=O)c2c(c3ccccc3n2C)-c2ccccc2CO[C@H]1CN(C)Cc1ccccc1,active
